# Compound activity as filed in PubChem.
# Shown are actives, neighbours in structure and some others; about 2.2% of the full set was active somewhere.
# TRPM1 prom inh: inhibitors of MITF-dependent TRPM1 promoter reporter, primary screen, cell-based, SK-MEL-5, single point, luciferase | SK-MEL-5 TRPM1 promoter luciferase, 24 h | actives 0.83% (n = 330,000) | inhibition, % at 12.5 µM | AID 488899, 2010;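 active = mean inhibition across replicates of 60% or more, whatever share of single replicates reaches that level; inconclusive = some that reach 60%, reason not given; inactive = mean inhibition across replicates below 60%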
# EWS-Fli inh: EWS/Fli-driven NR0B1 reporter inhibitors, primary screen, A673 cells, NR0B1 luciferase, luminescence, MLPCN library; AID 651661, 2012; actives 0.67% (n = 350,000); inhibition, % at 12.6 µM; viability-normalised;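 active = mean inhibition of at least 50% after viability correction, with every replicate also passing that limit; inconclusive = mean reaches 50% but only one of two replicates passes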;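 also: firefly luciferase signal divided by Alamar Blue viability fluorescence both relative to DMSO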
# PAX8 reporter: inhibitors of PAX8-driven TPO luciferase reporter, primary screen, RMG-I cells, single concentration | actives 1.2% (n = 360,000) | SteadyGlo, 24 h | inhibition, % at 12.6 µM | AID 652154, 2013;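 active = mean replicate inhibition at least 60% with every replicate also reaching 60%; inconclusive = only one of the two criteria is met; inactive = mean below 60% and not all replicates reaching 60%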;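 also: luciferase light reporting Pax8 driven TPO promoter activity; plate controls were median of neutral control wells for no effect and mitoxantrone controls for full effect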
# LGR2 inh: inhibitors of bursicon-induced LGR2 CRE-luciferase signal, primary screen, cell-based, HEK293, CRE-luciferase reporter, bursicon stimulation; inhibition, % at 9.99 µM; actives 0.35% (n = 380,000); Drosophila bursicon receptor LGR2 (rickets); bursicon-stimulated, 4 h; AID 720647, 2013;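 active = drop in luminescence signal, shown as inhibition above about 50% in the replicate tests, limit read from the data, passing the limit was not always enough; inconclusive = probably only some replicates passing the limit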;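 also: agonist challenge used bursicon conditioned medium at about half maximal strength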
# Shn3 inh set2: reduction of Shn3 3'UTR firefly luciferase signal, primary screen, Schnurri-3 inhibitor project, cell-based, Clone20 osteoblasts, set 2; Clone20 osteoblast Shn3 3'UTR firefly luciferase, 24 h; inhibition, % at 12.5 µM; actives 0.52% (n = 360,000); AID 588674, 2011;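 active = mean inhibition of at least 75% with every replicate also reaching 75%; inconclusive = mean inhibition at least 75% but some replicate below; inactive = mean inhibition below 75%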;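 also: 0% = median of neutral control wells and 100% = pilot-screen positive control compound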
# LMP1 NFkB inh: EBV LMP1-driven NF-kappaB luciferase reporter inhibitors, primary screen, cell-based, luminescence, single point; inhibition, % at 12.5 µM; LMP1-induced NF-kappaB luciferase reporter cells; AID 504558, 2011; actives 0.69% (n = 350,000); in the data active = inhibition above about 41%; inconclusive = no clear call, values can overlap the other calls;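 also: 0% = neutral control wells and 100% = reference inhibitor control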
# Starred values were filed as active, the others as inactive; ? = inconclusive; . = no result given.
SMILES,TRPM1 prom inh,EWS-Fli inh,PAX8 reporter,LGR2 inh,Shn3 inh set2,LMP1 NFkB inh
O=C(NC1CCCC1)N1CC2(C1)[C@H](c1ccccc1)[C@H](CO)N2S(=O)(=O)Cc1ccccc1,.,-3,-9,7,.,.
COc1ccccc1-c1cn(CC[C@H]2CC[C@H](NC(=O)C3CCCC3)[C@H](CO)O2)nn1,.,-5,.,-13,.,.
Cc1ccc(S(=O)(=O)CCC(=O)Nc2cc(C)on2)cc1,.,1,6,10,8,-1
CCCN1C[C@H](C)[C@@H](OC)CN(C)C(=O)c2ccc(NC(=O)c3cnccn3)cc2OC[C@@H]1C,.,.,13,-5,.,.
O=C(NCC[C@@H]1CC[C@@H](NC(=O)c2ccncc2)[C@@H](CO)O1)Nc1ccc(Cl)cc1,.,-52,-73,-12,.,.
Cc1cc(C(=O)COC(=O)C2=COCCO2)c(C)n1-c1ccccc1,81*,16,75*,91*,37,72*
N/C(=N\OC(=O)c1cccc2ccccc12)c1ccccn1,-26,-34,-16,48,-56,-17
COc1ccc(-c2cc(=Nc3ccc(C(=O)O)cc3)c3cc(C)ccc3o2)cc1,-60,7,-26,53*,-28,-15
Cc1ccc(NC(=O)C(C)OC(=O)CCNS(=O)(=O)c2ccc(C)cc2)cc1 (configuration not stated),4,0,70*,2,-14,-9
O=C1OCCC1Sc1nnc(-c2ccc(Cl)cc2Cl)o1 (configuration not stated),40,49,53,74*,28,50*
COc1cc(OC)c(OC)cc1/C=N/NC(=O)c1ccc2nc[nH]c2c1,4,8,3,6,-15,11
C=C1C(=O)O[C@H]2C[C@H]1[C@@H](OC(C)=O)C/C(C)=C/CC/C(C)=C\CC[C@]2(C)O,99*,56*,111*,.,71,48*
C[C@H]1CN([C@@H](C)CO)C(=O)Cc2cc(NS(=O)(=O)c3ccccc3)ccc2O[C@@H]1CN(C)S(=O)(=O)c1ccc(Cl)cc1,.,2,-3,-7,.,.
CO[C@H]1CN(C)C(=O)c2cc(NS(=O)(=O)c3cccc(F)c3)ccc2OC[C@@H](C)N(Cc2cc(F)ccc2F)C[C@H]1C,.,20,.,23,.,.
CC(C)CC#Cc1ccc2c(c1)O[C@@H](CN(C)S(=O)(=O)c1ccc(F)cc1)[C@@H](C)CN([C@@H](C)CO)S2(=O)=O,.,19,95*,47,.,.
Cc1c(C(C)C)c(=O)n(-c2ccc(S(=O)(=O)NC3CCCCC3)cc2)n1C,26,31,20,2,88*,23
C[C@@H]1CN([C@@H](C)CO)C(=O)Cc2cc(NC(=O)c3ccncc3)ccc2O[C@H]1CN(C)Cc1ccc(C(F)(F)F)cc1,.,7,26,-2,.,.
CC(CCCC(C)(C)O)NC(=O)c1cc(COc2ccc3ncccc3c2)on1 (configuration not stated),11,11,30,-3,90*,10
O=c1c(Cl)c(Cl)cnn1-c1ccccc1,88*,70*,108*,104*,2,0
CCN(CCO)c1ccc(N=Nc2cc(C)[nH]n2)cc1,76*,64*,87*,92*,15,63*
COc1ccc(CCn2c(=S)[nH]c3cc(C(=O)NCc4ccco4)ccc3c2=O)cc1OC,91*,.,.,.,65,24
COc1ccc(-c2c(C)nn3c(NC4CCCC4)cc(C)nc23)cc1OC,18,10,11,-14,-21,4
C[C@@H]1CN([C@H](C)CO)C(=O)c2cc(NS(C)(=O)=O)ccc2O[C@@H]1CN(C)Cc1ccc(C(=O)O)cc1,.,-8,.,-9,.,.
CN(Cc1c(C(=O)N/N=C/c2ccccc2O)nnn1-c1nonc1N)C1CCCCC1,.,5,70*,39,83,27
C[C@H](CO)N1C[C@H](C)[C@H](CN(C)Cc2ccncc2)OCCCC[C@H](C)Oc2ccc(NC(=O)Nc3ccc(C(F)(F)F)cc3)cc2C1=O,.,10,71*,-6,.,.
SMILES,TRPM1 prom inh,EWS-Fli inh,PAX8 reporter,LGR2 inh,Shn3 inh set2,LMP1 NFkB inh
COc1cc(OC)cc(C2=Cc3ccc(OC)cc3C(CC(C)=O)N2c2ccc(-c3cncnc3)cc2)c1 (configuration not stated),.,11,43,-4,.,.
CC(=O)Nc1ccc2c(c1)C(=O)N(C)[C@@H]1CC[C@H](CC(=O)Nc3cn(C)nc3C)O[C@@H]1CO2,.,-1,4,-13,.,.
C[C@H]1CN([C@@H](C)CO)C(=O)CCCn2nncc2CO[C@H]1CN(C)C(=O)Nc1ccc(-c2cccs2)cc1,.,-2,66*,-9,.,.
COc1cccc(/C=N/Nc2nc(Nc3ccc([N+](=O)[O-])cc3)nc(N3CCCC3)n2)c1O,11,12,95*,28,89*,3
CCOCCCNC(=O)/C(C#N)=C/c1ccc(Cl)c([N+](=O)[O-])c1,89*,65*,-3,90*,0,58*
C[C@@H]1CN([C@@H](C)CO)C(=O)Cc2cc(NC(=O)Nc3ccc(F)cc3)ccc2O[C@H]1CN(C)Cc1ccc2c(c1)OCO2,.,11,68*,17,.,.
Cc1ccc(C(=O)OCC(=O)c2cc(C)n(CC3CCCO3)c2C)cc1 (configuration not stated),-61,-14,-136,-23,-73,-15
N#C[C@H]1[C@@H](c2ccc(C#CC3CCCCC3)cc2)[C@H](CO)N1C(=O)Nc1ccc(F)cc1,.,0,.,10,.,.
CC(=O)N1CC[C@@H]2[C@@H](CO)N(C)c3ccc(-c4ccccc4)cc3[C@@H]21,.,6,22,-10,.,.
CN(C)c1ncnc2c1C(c1ccccc1)C(C)(C)O2 (configuration not stated),0,0,-3,2,96*,8
COCCNC(=O)C[C@H]1CC[C@H]2[C@@H](COC[C@@H](O)CN2C(=O)c2cc(Cl)cc(Cl)c2)O1,.,-1,11,9,.,.
COC(=O)[C@@]1(Cc2ccc(F)cc2)[C@H]2c3cc(C(=O)N4CCCC4)n(CCF)c3C[C@H]2CN1C(=O)c1ccccc1,.,-3,3,4,.,.
COc1ccc(S(=O)(=O)Nc2ccc3c(c2)C(=O)N([C@@H](C)CO)C[C@@H](C)[C@H](CN(C)Cc2ccc(Cl)c(Cl)c2)OCCCC[C@@H](C)O3)cc1,.,12,73*,-32,.,.
COc1cccc(C2Nc3ccc4ccccc4c3C3=C2C(=O)CCC3)c1O (configuration not stated),64*,23,-9,3,16,15
CC(C)CC#Cc1ccc2c(c1)O[C@H](CN(C)S(=O)(=O)c1ccc(F)cc1)[C@@H](C)CN([C@@H](C)CO)S2(=O)=O,.,19,101*,26,.,.
Cn1cnc2nc(Cl)nc(Cl)c21,18,46,80*,2,20,17
COc1ccc(N=C2S/C(=C\c3ccc(N4CCOCC4)o3)C(=O)N2CCc2c[nH]c3ccccc23)cc1,58,.,.,.,95*,16
COc1cc(OC)c2c(-c3cccc(-c4sccc4C(C)=O)c3)cc(=O)oc2c1,51,56*,84*,20,13,-2
